An excerpt weighted towards active compounds, which were near 0.59% of everything screened.
FXIIa inh mix: blocks human factor XIIa in pooled compound mixtures; purified FXIIa, fluorogenic substrate; 62,000 tested, 0.2% active; P00748; AID 684; inhibition, % at 5 µM;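 also: 0% = enzyme without compound and 100% = no enzyme blank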
Target sequence (P00748 20-372 limits assumed): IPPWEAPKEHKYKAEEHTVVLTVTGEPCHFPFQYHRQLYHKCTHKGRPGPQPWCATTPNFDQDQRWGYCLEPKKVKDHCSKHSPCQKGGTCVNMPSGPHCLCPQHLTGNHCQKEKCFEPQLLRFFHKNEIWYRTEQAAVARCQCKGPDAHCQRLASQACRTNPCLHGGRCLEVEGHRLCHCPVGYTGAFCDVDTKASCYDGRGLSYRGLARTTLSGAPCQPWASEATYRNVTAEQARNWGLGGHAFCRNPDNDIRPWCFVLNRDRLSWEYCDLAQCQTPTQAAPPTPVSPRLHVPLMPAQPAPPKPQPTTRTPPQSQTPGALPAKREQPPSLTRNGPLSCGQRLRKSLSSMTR
Target sequence (P00748 373-615 limits assumed): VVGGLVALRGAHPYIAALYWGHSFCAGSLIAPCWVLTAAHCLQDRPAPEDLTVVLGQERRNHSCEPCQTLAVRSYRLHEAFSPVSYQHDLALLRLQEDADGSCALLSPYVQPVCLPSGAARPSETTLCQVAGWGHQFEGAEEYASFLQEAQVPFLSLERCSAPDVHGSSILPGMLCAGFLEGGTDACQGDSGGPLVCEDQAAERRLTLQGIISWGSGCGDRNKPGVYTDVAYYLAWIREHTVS
Ec RNAP inh: inhibitors of Escherichia coli RNA polymerase | E. coli RNA polymerase, fluorescence transcription assay | inhibition, %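 (tested at 10 µM)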 | 62,000 tested, 0.2% active | AID 559; in the data active = inhibition above about 20%;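 also: 0% = enzyme without compound and 100% = no enzyme blank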
Smad3 inh: inhibitors of human Smad3 transcription factor binding | P84022 | TR-FRET Smad3/Dy647-FoxH1 peptide binding, europium anti-His | inhibition, % at 25 µM | 88,000 tested, 0.29% active;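 active = compounds that reduce the energy-transfer binding signal between the protein and its labelled peptide by more than half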;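 also: 0% = Smad3 plus labelled peptide maximal FRET and 100% = peptide-only background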
FXIa inh mix: blocks human factor XIa in pooled compound mixtures | P03951 | purified FXIa, fluorogenic substrate | inhibition, % at 5 µM | 62,000 tested, 0.19% active | AID 680;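 also: each value is inhibition by a whole ten-compound pool holding the compound; 0% = enzyme with no mixture and 100% = wells lacking enzyme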
Numbers without * were called inactive; / = no result given; [ ] = remark or other dose. Rule as the data show it, unless noted: active = inhibition above about 20% (passing the limit was not always enough); inactive = the rest.

SMILES	FXIIa inh mix	Ec RNAP inh	Smad3 inh	FXIa inh mix
CCOC(=O)c1sc(NCC2CCCO2)nc1C (stereo not given)	2	3	7	8
CCCn1c(=O)c(C(=O)Nc2nnc(CC)s2)c(O)c2ccccc21	12	1	53*[fluorescence artefact?]	6
CCOC(=O)c1c2c(n(C)c1COC)C(=O)C(=O)c1ccc(Br)cc1-2	/	/	75*	/
C=CCNC(=O)NS(=O)(=O)c1ccc(C)cc1	2	9	10	22*
CCn1c(SCC(=O)NC(=O)Nc2ccc3c(c2)OCCO3)nnc1-c1cccs1	3	22*	10	4
Nc1nc(SC/C=C/C2CCCCC2)c2[nH]cnc2n1	/	/	-5	/
O=[N+]([O-])c1cc(Cc2cc([N+](=O)[O-])c3cccnc3c2O)c(O)c2ncccc12	/	/	99*	/
Cc1cc(=O)c2n(Cc3ccccc3Cl)nc[n+]2[nH]1	4	57*	-2	5
CC1CCCCN1C(=O)CSc1nnc(CSc2ncccn2)n1C (stereo not given)	/	/	73*	/
N#Cc1cc2c(nc1SCc1cccnc1)CCC2	-13	0	0	13
C/C(N[O-])=C(\C)[N+]([O-])=[Fe].CC(=N\[O-])/C(C)=N/[O-].[NH2-].c1c[nH+]c[n-]1	/	/	72*	/
Nc1[nH]c(=O)nc2c1ncn2[C@H]1O[C@H](CO)[C@@H](O)[C@@H]1O	/	/	-6	/
Cc1cc(C)n(Cc2ccccc2Cl)n1	1	8	10	-2
COC(=O)c1ccc(C(=O)Nc2ccc(N)cc2N)cc1	5	9	11	23*
CC(=O)O[C@@H]1CC[C@]2(C)C(=C[C@H]([C@@H]3C=C4C[C@@H](OC(C)=O)CC[C@]4(C)C4=C3[C@@H]3C[C@@H]5O[C@@]6(CC[C@H](C)CO6)[C@@H](C)[C@@H]5[C@@]3(C)CC4)C3=C2CC[C@@]2(C)[C@@H]4[C@@H](C)[C@]5(CC[C@H](C)CO5)O[C@@H]4C[C@H]32)C1	/	/	-3	/
CCc1nnc(NC(=O)c2cnccn2)s1	2	7	-7	21*
O=C1CN(CC(=O)N2CCOCC2)c2ccccc2O1	22*	-11	-5	9
CCn1cnc2sc(C(=O)N3CCN(Cc4ccc5c(c4)OCO5)CC3)c(C)c2c1=O	2	5	2	1
CC(C)(CN)CN	/	/	-4	/
CC(=O)O[C@H]1CC[C@@]2(C)C(=CC[C@@H]3[C@H]4CC[C@@H]([C@H](C)C(=O)O)[C@]4(C)CC[C@H]32)C1	/	/	52*	/
CCOCCn1c(CN2CCN(CC)CC2)nc2c1c(=O)n(C)c(=O)n2C	5	22*	3	3
CCOC(=O)c1c2c(n3ccccc13)C(=O)c1ccccc1C2=O	/	/	9	/
CCn1c(SCC(=O)Nc2ccc3c(c2)OCCO3)nnc1-c1ccco1	-16	4	2	11
NC1=N[C@@H](c2ccc(Cl)cc2)N(c2ccc(S(N)(=O)=O)cc2)C(N)=N1	/	/	6	/
Cc1cccc(N2CCN(C(=O)CCn3c(=S)[nH]c4cc5c(cc4c3=O)OCO5)CC2C)c1 (stereo not given)	45*	2	6	5
SMILES	FXIIa inh mix	Ec RNAP inh	Smad3 inh	FXIa inh mix
O=S1(=O)N[C@H]2CC[C@H]3NS(=O)(=O)N[C@H]4CC[C@@H](N1)N4S(=O)(=O)N23	/	/	24	/
C(=N\Nc1nnc2c(n1)[nH]c1ccccc12)/c1cccnc1	/	/	18	/
COc1ccc(CC(NC(C)=O)C(=O)NC2CCN(C(=O)Nc3ccc(Cl)cc3)CC2)cc1OC (stereo not given)	/	/	79*	/
CCCCOC(=O)CSc1nc(N)c(C#N)c(-c2ccc(OC)cc2)c1C#N	/	-4	3	/
Cn1c(=O)c2[nH]c(N=NN3CCN(CCO)CC3)nc2n(C)c1=O	/	/	8	/
O=C1C(Cl)=C(N2CCCCC2)C(=O)N1c1ccccc1Cl	5	10	/	22*
Cc1ccc(NC(=O)NC2CCN(S(=O)(=O)c3ccc(F)cc3)CC2)cc1	/	/	4	/
O=[N+]([O-])c1cc(/C=N\Nc2nccs2)ccc1O	/	/	78*	/
O=C(O)CSC1=NCCN1	-19	/	11	-4
O=C1c2ccccc2C(=O)c2c(Nc3ccc4c5c(cccc35)C(=O)c3ccccc3-4)cccc21	/	/	83*	/
CN1CCCc2cc(C=O)ccc21	/	/	-3	/
COc1ccc(Cc2ccc3[nH]c(=O)cc(C)c3c2)cc1S(=O)(=O)O	/	/	19	/
O=CNc1ncn[nH]1	/	/	-7	/
CC(C)CCNC(=O)C(c1cccnc1)N(CCc1ccccc1)C(=O)Cn1nnc2ccccc21 (stereo not given)	/	/	55*	/
O=S(=O)(Nc1cccnc1)c1cccs1	5	1	0	45*
COc1ccc(OC)c(-c2cc(C(=O)Nc3c(C)nn(Cc4ccccc4)c3C)no2)c1	9	7	10	20*
COCCN1C(=O)c2ccccc2C(C(=O)NCCCN2CCCC2)C1c1c[nH]c2ccccc12 (stereo not given)	8	-2	0	37*
CN1[C@@H]2CC(OC(=O)[C@@H](CO)c3ccccc3)C[C@H]1[C@H]1O[C@H]12 (stereo not given in full)	/	/	-12	/
NS(=O)(=O)C1=C(Cl)CC2=NC(CCC(=O)O)=NS(=O)(O)=C2C1	/	/	16	/
C[C@H]1CCC/C=C\[C@@H]2C[C@H](OC(=O)CN(C)C)C[C@H]2[C@@H](O)/C=C\C(=O)O1	/	/	5	/
CN1CCC[C@H](C(=O)OCC(=O)[C@]2(O)CC[C@@H]3[C@H]4CCC5=CC(=O)CC[C@@]5(C)[C@@H]4[C@@H](O)C[C@]32C)C1	/	/	3	/
COC(=O)c1cc(Br)c(=O)n(-c2ccc(C(C)=O)cc2)c1	21*	/	4	1
Cc1c2ccccc2c(CSC(=N)N)c2ccccc12	/	/	39	/
C/C(=N\NS(=O)(=O)c1ccc(C)cc1)P(=O)(O)O	/	/	6	/
Cc1cccc(NS(=O)(=O)c2cccs2)c1	/	/	-10	/
SMILES	FXIIa inh mix	Ec RNAP inh	Smad3 inh	FXIa inh mix
CCOC(=O)c1cc(NC(=O)Nc2ccc(OC)c(OC)c2)c(C)nc1C	9	2	-2	29*
C/C(=N\NC1=NCCN1)c1cn(C2=NCCN2)nc1C	/	/	93*	/
CCCCOC(=O)CSc1nc(N)c(C#N)c(-c2ccc(OCC)cc2)c1C#N	6	13	78*[fluorescence artefact?]	8
O=C(c1ccccc1)N1CCN(C(=O)c2ccncc2)CC1	/	/	-7	/
CC(C)CCC[C@@H](C)[C@@H]1CC[C@@H]2[C@H]3CC[C@H]4C[C@@H](N)CC[C@]4(C)[C@@H]3CC[C@]21C	/	/	-1	/
C[C@H](CCC(=O)O)[C@@H]1CC[C@@H]2[C@H]3CC[C@@H]4C[C@H](O)CC[C@@]4(C)[C@@H]3CC[C@]21C	/	/	5	/
O=c1[nH][nH]c(=S)c(=O)[nH]1	/	/	52*	/
